Inconclusive results are not listed. Active and inactive are the calls of the source.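 Rule for the calls, unless noted: active = viability at or under a set limit in both replicates, limit being median viability minus 3 SD (cut at about 48% in these data, passing the limit was not always enough); inconclusive = at or under the limit in just one replicate; inactive = at or above the limit in both replicates.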
Legend:
[1] = reducers of endogenous Her2 protein level, primary screen, SKBR3 breast tumor cells, AlphaScreen, ATP viability (AID 461;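 active = Her2 level under about 52% in both replicate screens, with viability over 70% of control, limit read from the data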;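 for Her2 level: lower value means less Her2 protein in the cells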;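 for viability: percent of carrier control wells set as 100% viability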); conditions: 18-24 h, measured here: SKBR3 viability, ATP luminescence, at 10 µM
[2] = molecular target: Receptor tyrosine-protein kinase erbB-2 (Homo sapiens) (UniProt P04626); experiment: as above; conditions: 18-24 h, at 10 µM, stronger effect = lower value
Sequence of Receptor tyrosine-protein kinase erbB-2 (Homo sapiens) (P04626 whole entry, looked up): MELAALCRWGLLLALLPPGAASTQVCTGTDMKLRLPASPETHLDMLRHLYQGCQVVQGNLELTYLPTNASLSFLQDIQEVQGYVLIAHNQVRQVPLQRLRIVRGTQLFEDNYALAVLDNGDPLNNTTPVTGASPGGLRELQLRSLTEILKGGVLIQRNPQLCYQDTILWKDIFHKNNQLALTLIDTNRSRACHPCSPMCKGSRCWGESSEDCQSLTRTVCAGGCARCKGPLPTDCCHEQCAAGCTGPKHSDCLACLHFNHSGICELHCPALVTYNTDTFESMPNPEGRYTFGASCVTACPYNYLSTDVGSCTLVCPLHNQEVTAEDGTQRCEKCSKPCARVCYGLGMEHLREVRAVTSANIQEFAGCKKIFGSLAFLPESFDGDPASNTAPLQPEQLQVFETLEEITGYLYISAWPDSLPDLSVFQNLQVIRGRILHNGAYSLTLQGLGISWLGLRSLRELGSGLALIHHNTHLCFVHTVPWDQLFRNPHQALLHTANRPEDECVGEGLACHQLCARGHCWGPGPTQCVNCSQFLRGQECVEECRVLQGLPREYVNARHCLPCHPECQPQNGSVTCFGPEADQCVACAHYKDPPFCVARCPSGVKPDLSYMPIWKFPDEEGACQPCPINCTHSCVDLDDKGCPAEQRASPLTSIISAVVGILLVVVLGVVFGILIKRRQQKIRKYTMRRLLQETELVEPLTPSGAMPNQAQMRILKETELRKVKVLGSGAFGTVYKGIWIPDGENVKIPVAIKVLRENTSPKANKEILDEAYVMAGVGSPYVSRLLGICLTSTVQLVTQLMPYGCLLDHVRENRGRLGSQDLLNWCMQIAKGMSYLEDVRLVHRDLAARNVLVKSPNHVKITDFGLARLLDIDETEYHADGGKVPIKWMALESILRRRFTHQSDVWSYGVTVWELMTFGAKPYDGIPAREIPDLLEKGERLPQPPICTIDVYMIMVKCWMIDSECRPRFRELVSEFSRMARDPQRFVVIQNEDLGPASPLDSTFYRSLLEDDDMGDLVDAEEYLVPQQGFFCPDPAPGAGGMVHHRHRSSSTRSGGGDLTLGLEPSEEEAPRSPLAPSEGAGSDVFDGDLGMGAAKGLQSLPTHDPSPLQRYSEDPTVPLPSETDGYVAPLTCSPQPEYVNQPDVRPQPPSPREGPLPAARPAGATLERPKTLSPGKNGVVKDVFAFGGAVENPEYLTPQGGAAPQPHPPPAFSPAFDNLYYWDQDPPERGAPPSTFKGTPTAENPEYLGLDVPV

[3] = SK-BR-3 cell growth inhibitors, pilot screen, 24 h, human (AID 572;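 active = viability at or below 10% of carrier control in both of two separate runs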;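 note: compound exposure lasted between 18 and 24 h rather than exactly 24 h; 100% = carrier-treated control wells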); conditions: SK-BR-3 viability, CellTiter-Glo luminescence, at 10 µM, stronger effect = lower value
[4] = HUVEC growth inhibition – cell-based, human, primary screen (AID 575;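 active = viability at or below 30% in both replicate assays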;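 note: 100% = median of untreated cell wells with 0.1% DMSO on each plate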); conditions: HUVEC proliferation, CellTiter-Glo luminescence, 72 h; at 10 µM; stronger effect = lower value
[5] = growth inhibitors of H69AR lung tumor, primary screen, human, duplicate replicates (AID 580); conditions: H69AR lung tumor cells viability, ATP luminescence, 72 h; at 10 µM; stronger effect = lower value;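 note: 100% = mean luminescence of untreated wells and 0% = no signal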
[6] = reversal of MRP1-mediated doxorubicin resistance, pilot screen, H69AR cells, doxorubicin co-treatment (AID 601;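 active = viability loss from added drug above about 55%, and viability with drug at most 40%, in both replicates, limit read from the data, passing the limit was not always enough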); conditions: CellTiter-Glo, 72 h, at 10 µM; for differential viability (reversal): stronger effect = higher value
[7] = 384-well plate pilot, post-Golgi transport modulator project, inhibition of yeast transport mutant growth (AID 636; in the data active = inhibition above about 31%); conditions: absorbance 615 nm, about 18 h, stronger effect = higher value
[8] = growth suppression of yeast trafficking mutant, preliminary HTS, modulators of trafficking downstream of Golgi apparatus project, 1536-format plate, OD 615 nm (AID 637; in the data active = inhibition above about 30%); conditions: yeast transport mutant growth, absorbance 615 nm, 18 h; stronger effect = higher value
[9] = OD615 S. cerevisiae growth inhibition, permissive medium, pilot counter-assay, permissive growth control for S. cerevisiae lifespan shortening project (AID 705;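 active = growth inhibition above 25% in both replicates, a cutoff set 3 SD above the mean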); conditions: OD615, 24 h, at 10 µM, stronger effect = higher value
[10] = Restrictive medium S. cerevisiae growth inhibition, OD615, pilot screen of yeast lifespan reduction project, restrictive growth control (AID 706;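 active = growth inhibition above a set limit, 3 SD over mean compound inhibition, in both replicates, cut at about 43% in these data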;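 note: modified DeaD lifespan yeast strain shifted to restrictive glucose medium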); conditions: OD615, 48 h, at 10 µM, stronger effect = higher value
[11] = viability gain of MRP-1-high H69AR cells under doxorubicin, pilot screen, MRP-1 activator project, CellTiter-Glo, duplicate (AID 807;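 active = viability increase at or above a cutoff of the median across tested compounds plus 3 SD, cut at about 8.5% in these data, passing the limit was not always enough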;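 note: compound pretreatment 18-22 h then 72 h combined with doxorubicin; 0% = doxorubicin alone and 100% = vehicle without doxorubicin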); conditions: H69AR viability with doxorubicin, CellTiter-Glo luminescence; at 10 µM; stronger effect = higher value
[12] = growth suppression of beta-catenin knockout HCT116, pilot screen, human colon tumor cells (AID 823;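 active = cell viability at or below a set limit in both duplicate runs, the limit being the all-compound median minus 4 SD, cut at about 23% in these data, passing the limit was not always enough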;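 note: 0% = wells killed by 20 µM Hyamine and 100% = untreated DMSO cell wells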); conditions: CellTiter-Glo, 60 h, at 10 µM, stronger effect = lower value
[13] = growth suppression of PTEN-deleted HCT116, pilot screen, cell-based, HCT116 clonal line, CellTiter-Glo (AID 824;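 active = viability at or below 27.92% in each of two runs, the all-compound median minus 4 SD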;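 note: 0% = 20 µM Hyamine control and 100% = vehicle cell control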); conditions: 60 h, at 10 µM, stronger effect = lower value
[14] = inhibitors of the yeast RAM network, pilot screen, dse1pr::URA3 reporter, 5-FOA selection (AID 869;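 active = inhibition over a set limit, the all-compound mean plus 3 SD, in both replicate runs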;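 note: 0% = DMSO wells with no growth and 100% = 10 µM 1-NA-PP1 with full growth; RAM network block rescues cells from 5-FOA so hits raise OD615 growth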); conditions: S. cerevisiae dse1pr::URA3 5-FOA growth, OD615, 2 d; at 10 µM; stronger effect = higher value; strain carries analog-sensitive mutant Cbk1 kinase
[15] = RAM signaling pathway blockade in yeast – S. cerevisiae, Pdr1DBD-CYC8 efflux-inhibited sensitized strain, primary screen (AID 1298;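 active = RAM network inhibition above 8.4% in each of two replicates, 3 SD over the compound average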;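 note: 0% = DMSO untreated cells without growth and 100% = 10 µM 1-NA-PP1 full growth; higher means more yeast growth rescued from 5-FOA killing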); conditions: S. cerevisiae cbk1-as DSE1-URA3 strain, 5-FOA growth OD615, 2 d; at 50 µM; stronger effect = higher value
[16] = H69AR cells + 2 uM doxorubicin, measured here: viability with 2 uM doxorubicin, stronger effect = lower value
[17] = H69AR cells, compound alone cytotoxicity

CCN(CC)CCNC(=O)c1ccc(CS(=O)(=O)c2ccc(Br)cc2)o1
90.1%: viability [6, 16]
95.9%: viability [6, 17]
inactive: Her2 level [2] 110% | viability [3] 92.5% | viability [4] 100% | viability [5] 95.9% | differential viability (reversal) ([6]; H69AR cells + 2 uM doxorubicin) 5.79% | inhibition [7] -0.26% | inhibition [8] 0.17% | growth inhibition [9] -12.3% | growth inhibition [10] -17.7% | viability increase [11] -2.1% | viability [12] 97.1% | viability [13] 96.5% | inhibition [14] 0.92% | RAM network inhibition [15] 0.74%
92.5%: viability [1]

CCOC(=O)c1sc2nc(NC(=O)COc3ccccc3)sc2c1C
78.5%: viability [1]
69.4%: viability [6, 17]
79.5%: viability [6, 16]
inactive: Her2 level [2] 123% | viability [3] 78.5% | viability [4] 74.1% | viability [5] 69.4% | differential viability (reversal) ([6]; H69AR cells + 2 uM doxorubicin) -10% | inhibition [7] 3.72% | inhibition [8] -0.33% | growth inhibition [9] -2.58% | growth inhibition [10] -19.8% | viability increase [11] 1.51% | viability [12] 109% | viability [13] 98.4% | inhibition [14] 2.67% | RAM network inhibition [15] 0.88%

CCC(C)(C(=O)NC1CCCC1)N(Cc1cccs1)C(C)=O (stereo not given)
96.9%: viability [6, 17]
120%: viability [1]
90.2%: viability [6, 16]
inactive: Her2 level [2] 83.5% | viability [3] 120% | viability [4] 102% | viability [5] 96.9% | differential viability (reversal) ([6]; H69AR cells + 2 uM doxorubicin) 6.71% | inhibition [7] -9.04% | inhibition [8] 5.08% | growth inhibition [9] -17.6% | growth inhibition [10] -23.3% | viability increase [11] -0.17% | viability [12] 108% | viability [13] 96.3% | inhibition [14] 0.55% | RAM network inhibition [15] 4.23%

Cc1[nH]nc2c1C(=O)CC(C)(C)C2
83.7%: viability [6, 16]
89%: viability [6, 17]
inactive: Her2 level [2] 100% | viability [3] 95.5% | viability [4] 100% | viability [5] 89% | differential viability (reversal) ([6]; H69AR cells + 2 uM doxorubicin) 5.23% | inhibition [7] -1.67% | inhibition [8] -10.3% | growth inhibition [9] 2.65% | growth inhibition [10] -3.72% | viability increase [11] -4.31% | viability [12] 95.8% | viability [13] 94% | inhibition [14] 1.44% | RAM network inhibition [15] 1.23%
95.5%: viability [1]

COc1ccccc1-c1cc2nc(C)c(CCC(=O)NCc3ccco3)c(C)n2n1
89.9%: viability [6, 17]
80%: viability [1]
88.3%: viability [6, 16]
inactive: Her2 level [2] 88% | viability [3] 80% | viability [4] 88% | viability [5] 89.9% | differential viability (reversal) ([6]; H69AR cells + 2 uM doxorubicin) 1.59% | inhibition [7] -2.69% | inhibition [8] 0.33% | growth inhibition [9] -2.34% | growth inhibition [10] -6.24% | viability increase [11] -3.72% | viability [12] 97.2% | viability [13] 98.1% | inhibition [14] 1.53% | RAM network inhibition [15] 4.36%

COc1ccc(-c2nc(CSCC(=O)N3CCN(c4cccc(C)c4)C(C)C3)c(C)o2)cc1OC (stereo not given)
85.7%: viability [6, 17]
inactive: Her2 level [2] 67.5% | viability [3] 102% | viability [4] 54.6% | viability [5] 85.7% | differential viability (reversal) ([6]; H69AR cells + 2 uM doxorubicin) -5.97% | inhibition [7] -2.27% | inhibition [8] 1.33% | growth inhibition [9] -4.45% | growth inhibition [10] 8.39% | viability increase [11] 0.02% | viability [12] 56.9% | viability [13] 56.4% | inhibition [14] 1.96% | RAM network inhibition [15] 7.25%
102%: viability [1]
91.7%: viability [6, 16]

CC1CCN(Cc2nc3c(c(=O)n(C)c(=O)n3C)n2Cc2cccc3ccccc23)CC1
89.2%: viability [6, 16]
84%: viability [1]
inactive: Her2 level [2] 86.5% | viability [3] 84% | viability [4] 98% | viability [5] 84.9% | differential viability (reversal) ([6]; H69AR cells + 2 uM doxorubicin) -4.26% | inhibition [7] -4% | inhibition [8] 3.67% | growth inhibition [9] -0.525% | growth inhibition [10] 0.35% | viability increase [11] -1.93% | viability [12] 87% | viability [13] 88.2% | inhibition [14] 0.115% | RAM network inhibition [15] 7.49%
84.9%: viability [6, 17]

CN1CCN(Cc2nc3c(c(=O)[nH]c(=O)n3C)n2CCc2ccccc2)CC1
93%: viability [6, 17]
82%: viability [1]
inactive: Her2 level [2] 96% | viability [3] 82% | viability [4] 91.2% | viability [5] 93% | differential viability (reversal) ([6]; H69AR cells + 2 uM doxorubicin) -4.29% | inhibition [7] -6% | inhibition [8] -5% | growth inhibition [9] -4.41% | growth inhibition [10] 1.98% | viability increase [11] -4.22% | viability [12] 92% | viability [13] 93.5% | inhibition [14] 0.565% | RAM network inhibition [15] 1.56%
97.2%: viability [6, 16]

COc1ccc(CCNC(=O)C2(C)CCC(=O)N2Cc2ccc3c(c2)OCO3)cc1OC (stereo not given)
77.5%: viability [1]
92.8%: viability [6, 17]
inactive: Her2 level [2] 98% | viability [3] 77.5% | viability [4] 88.2% | viability [5] 92.8% | differential viability (reversal) ([6]; H69AR cells + 2 uM doxorubicin) 5.6% | inhibition [7] -2.69% | inhibition [8] -5.17% | growth inhibition [9] -13.9% | growth inhibition [10] -25.8% | viability increase [11] 0.26% | viability [12] 102% | viability [13] 97.5% | inhibition [14] 0.985% | RAM network inhibition [15] 1.36%
87.2%: viability [6, 16]

c1ccc(C(Cc2nc(-c3ccccn3)no2)c2ccccc2)cc1
96%: viability [1]
95.2%: viability [6, 17]
107%: viability [6, 16]
inactive: Her2 level [2] 94% | viability [3] 96% | viability [4] 92.8% | viability [5] 95.2% | differential viability (reversal) ([6]; H69AR cells + 2 uM doxorubicin) -11.8% | inhibition [7] -4.03% | inhibition [8] 1.8% | growth inhibition [9] -9.91% | growth inhibition [10] 12.9% | viability increase [11] -2.01% | viability [12] 89.7% | viability [13] 82.5% | inhibition [14] 1.98% | RAM network inhibition [15] 6.08%

Source: PubChem BioAssay
